Data reported in PubChem BioAssay (Tox21).
Results filed as inconclusive are left out. Calls of active or inactive are those of the source. Unless noted, calls follow the shape of the dose curve; as a rule, active = well fitted curve in the direction sought with a large enough effect in the repeat runs; inconclusive = weak or mixed curves; inactive = no such curve, though single readings can be large; an effect the other way counts as inactive or inconclusive.

Legend:
[1] = qHTS assay to identify small molecule antagonists of the androgen receptor (AR) signaling pathway using the MDA cell line in the presence of 0.5 nM R1881 - cell viability counter screen (AID 1259242); also: nearly all actives have a fitted effect of over 45% in size
Method in brief: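 Viability of MDA-kb2 cells was multiplexed with the luciferase AR readout; after 16 hr with compounds and R1881 at 0.5 nM final, CellTiter-Fluor fluorescence was recorded.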

[2] = biological target: Estrogen receptor (Homo sapiens) (UniProt P03372); assay: qHTS assay to identify small molecule antagonists of the estrogen receptor alpha (ER-alpha) signaling pathway using the BG1 cell line in the presence of 0.1 nM 17-beta-estradiol (AID 1259244); also: nearly all actives have a fitted effect of over 50% in size; also: potency is read from the fitted curve at half-maximal effect
Sequence of Estrogen receptor (Homo sapiens) (P03372 whole entry, looked up): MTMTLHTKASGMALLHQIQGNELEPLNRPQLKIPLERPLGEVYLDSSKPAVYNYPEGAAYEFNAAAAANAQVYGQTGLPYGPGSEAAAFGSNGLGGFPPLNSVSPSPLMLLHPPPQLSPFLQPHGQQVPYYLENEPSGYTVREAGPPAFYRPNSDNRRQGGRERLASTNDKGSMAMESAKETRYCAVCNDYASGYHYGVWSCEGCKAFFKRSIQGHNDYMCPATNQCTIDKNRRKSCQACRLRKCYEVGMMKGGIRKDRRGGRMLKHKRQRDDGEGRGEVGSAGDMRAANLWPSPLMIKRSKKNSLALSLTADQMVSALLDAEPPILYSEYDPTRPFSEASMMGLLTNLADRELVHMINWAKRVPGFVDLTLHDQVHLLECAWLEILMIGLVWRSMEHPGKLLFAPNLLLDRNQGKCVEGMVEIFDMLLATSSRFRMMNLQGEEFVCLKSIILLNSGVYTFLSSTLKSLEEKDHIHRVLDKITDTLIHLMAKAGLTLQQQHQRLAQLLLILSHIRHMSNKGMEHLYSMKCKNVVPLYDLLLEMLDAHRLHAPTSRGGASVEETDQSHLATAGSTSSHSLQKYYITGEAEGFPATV
Method in brief: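 Estradiol at 0.1 nM (final) stimulates the endogenous ER-alpha of VM7Luc4E2 cells carrying an ERE-driven luciferase; compounds are co-incubated 22 h at 37C and luciferase output quantified by luminescence.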

[3] = qHTS assay to identify small molecule phospholipidosis (PLD) inducers (AID 1259344; active = well fitted curve in the direction sought with a large enough effect; an effect the other way counts as inactive or inconclusive)
Method in brief: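 HepG2 cells grown on collagen I take up LipidTOX Red while exposed to compound for 24 h; after fixation they are imaged at 20x and pit metrics are extracted.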

[4] = qHTS assay to identify small molecule HDAC inhibitors (AID 1259364);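 also: wild-type HCT-116 cells with endogenous class I/II HDAC activity; top concentration of the series differs between compounds; nearly all actives have a fitted effect of over 45% in size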
Method in brief: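 Read-out: luminescence of HDAC-Glo I/II reagent, 30 min RT, reflecting class I/II deacetylase activity in whole HCT-116 cells pre-exposed 2 h to DMSO-dissolved compounds.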

[5] = qHTS assay to identify small molecule HDAC inhibitors - cell viability counter screen (AID 1259365); also: series mostly up to about 92 µM; nearly all actives have a fitted effect of over 50% in size
Method in brief: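 After overnight seeding at 1,500 cells per well, wild-type HCT-116 cultures took up compounds in DMSO for 2hr at 37 C. Viable cell content came from luminescence with CellTiter-Glo.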

[6] = qHTS assay to identify small molecule agonists of the sonic hedgehog signaling (Shh) pathway - cell viability counter screen (AID 1259366); also: nearly all actives have a fitted effect of over 50% in size; also: potency is read from the fitted curve at half-maximal effect
Method in brief: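 Same-well cytotoxicity read. Gli1-Luc reporter 3T3 cells; compounds 24hr, 37C/5% CO2; CellTiter-Fluor fluorescence.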

[7] = qHTS assay to identify small molecule antagonists of the sonic hedgehog signaling (Shh) pathway - cell viability counter screen (AID 1259367); also: nearly all actives have a fitted effect of over 55% in size; also: potency is read from the fitted curve at half-maximal effect
Method in brief: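 After a 4 hr settling period, 3T3 Gli1-Luc cells were treated with DMSO-dissolved chemicals and conditioned medium, kept 24 hr at 37C in 5% CO2, and assayed for viability by CellTiter-Fluor fluorescence following 1 hr reagent incubation.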

[8] = qHTS assay to identify small molecule agonists of the sonic hedgehog signaling (Shh) pathway (AID 1259368; calls by dose curve;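 also: NIH/3T3-derived 3T3Gli1-Luc cells carrying a stable Gli1-driven firefly luciferase reporter; series mostly up to about 92 µM; nearly all actives have a fitted effect of over 15% in size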)
Method in brief: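 A Gli1 transcriptional response element controlled firefly luciferase in 3T3Gli1-Luc cells. Compounds and a positive control were added 4 hr after plating, and cells were incubated a further 24 hr at 37 C before luminescence detection.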

[9] = qHTS assay to identify small molecule antagonists of the sonic hedgehog signaling (Shh) pathway (AID 1259369; calls by dose curve; also: nearly all actives have a fitted effect of over 45% in size; also: potency is read from the fitted curve at half-maximal effect)
Method in brief: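 For antagonist detection, the reporter line received test compounds together with conditioned medium, incubated 24hr at 37 C, 5% CO2, then luminescence was recorded following 30min room-temperature luciferase reagent incubation.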

[10] = qHTS assay to identify small molecule agonists of the androgen receptor (AR) signaling pathway in the presence of an antagonist - cell viability counter screen (AID 1259379);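 also: MDA-kb2 human breast cancer cells carrying an MMTV luciferase reporter; series mostly up to about 92 µM; nearly all actives have a fitted effect of over 25% in size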
Method in brief: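 Seed MDA-kb2 at 3,000 cells/well; incubate 5 hr, 37C, 0% CO2. Add nilutamide to 3.0uM final, then pin compounds at 15 concentrations. Incubate 16 hr. Add CellTiter-Fluor at 15 hr, read fluorescence after 1 hr.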

[11] = qHTS assay to identify small molecule agonists of the estrogen receptor beta (ER-beta) signaling pathway - cell viability counter screen (AID 1259380); also: nearly all actives have a fitted effect of over 30% in size; also: potency is read from the fitted curve at half-maximal effect
Method in brief: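 CellTiter-Glo read, 30 min RT, same wells as bla assay; cells ER-beta-UAS-bla HEK293T; 16 hr compound, 37C; medium 2% charcoal-stripped FBS.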

[12] = qHTS assay to identify small molecule antagonists of the estrogen receptor beta (ER-beta) signaling pathway - cell viability counter screen (AID 1259382); also: series mostly up to about 92 µM; nearly all actives have a fitted effect of over 55% in size
Method in brief: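 In this multiplexed counter screen, cells were seeded at 2,000 per well in medium with 2% charcoal-stripped FBS and incubated 6 hr before compound and 1nM final E2 were added. Sixteen hours later, ATP-based luminescence reported viability.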

[13] = biological target: Estrogen receptor (Homo sapiens) (UniProt P03372); assay: qHTS assay to identify small molecule agonists of the estrogen receptor alpha (ER-alpha) signaling pathway in the presence of an antagonist (AID 1259383; calls by dose curve; also: top concentration of the series differs between compounds; nearly all actives have a fitted effect of over 15% in size)
Method in brief: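 Stably transfected VM7Luc4E2 reporter cells, kept 5 days in charcoal-stripped serum, received ICI-182,780 at 10.0nM final before compound addition. Following 22hr incubation at 37C and 5% CO2, luciferase signal was read by luminescence.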

[14] = qHTS assay to identify small molecule agonists or antagonists of the thyroid stimulating hormone receptor (TSHR) signaling pathway - wild type cell line counter screen (AID 1259384; calls by dose curve)
Method in brief: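 Wild-type HEK293 cells were plated 18 h at 37 C/5% CO2, pin-dosed with compound plus Ro20-1724 medium, held 30 min at room temperature, then given cAMP-d2 and anti-cAMP-cryptate; fluorescence was read after 1 h. Fifteen concentrations, triplicate.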

[15] = biological target: Thyrotropin receptor (Homo sapiens) (UniProt P16473); assay: qHTS assay to identify small molecule antagonists of the thyroid stimulating hormone receptor (TSHR) signaling pathway (AID 1259385; calls by dose curve; also: nearly all actives have a fitted effect of over 20% in size)
Sequence of Thyrotropin receptor (Homo sapiens) (P16473 whole entry, looked up): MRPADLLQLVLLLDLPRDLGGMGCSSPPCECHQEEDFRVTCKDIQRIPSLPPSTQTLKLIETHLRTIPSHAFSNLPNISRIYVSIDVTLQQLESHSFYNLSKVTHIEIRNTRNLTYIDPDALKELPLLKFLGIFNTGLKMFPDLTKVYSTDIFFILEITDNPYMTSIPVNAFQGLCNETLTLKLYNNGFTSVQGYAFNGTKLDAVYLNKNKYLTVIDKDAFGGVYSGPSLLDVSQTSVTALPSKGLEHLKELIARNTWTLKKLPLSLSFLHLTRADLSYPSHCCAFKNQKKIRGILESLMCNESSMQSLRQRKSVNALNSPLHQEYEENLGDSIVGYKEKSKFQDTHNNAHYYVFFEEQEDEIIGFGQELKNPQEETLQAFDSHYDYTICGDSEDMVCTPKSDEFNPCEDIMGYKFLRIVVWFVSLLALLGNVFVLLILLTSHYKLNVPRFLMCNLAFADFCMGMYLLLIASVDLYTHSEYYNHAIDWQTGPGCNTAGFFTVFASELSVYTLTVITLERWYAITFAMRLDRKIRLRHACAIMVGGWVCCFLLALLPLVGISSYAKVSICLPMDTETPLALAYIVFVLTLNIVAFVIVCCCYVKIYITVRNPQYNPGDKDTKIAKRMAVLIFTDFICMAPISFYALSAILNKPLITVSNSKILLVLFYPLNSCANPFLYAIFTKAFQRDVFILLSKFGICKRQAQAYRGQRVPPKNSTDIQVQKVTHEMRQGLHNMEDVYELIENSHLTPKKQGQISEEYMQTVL
Method in brief: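 TSHR-HEK293 cells were plated and held 18 h at 37C/5% CO2, then given compound plus Ro20-1724 and stimulated with TSH at 1.5 ng/mL final. After 30 min at room temperature, cAMP was detected with cAMP-d2/anti-cAMP-cryptate (1 h) by fluorescence.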

[16] = qHTS assay to identify small molecule agonists of the estrogen receptor alpha (ER-alpha) signaling pathway in the presence of an antagonist - cell viability counter screen (AID 1259386);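 also: cells exposed to compounds for 22 h at 37 °C before the viability read; nearly all actives have a fitted effect of over 30% in size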; also: potency is read from the fitted curve at half-maximal effect
Method in brief: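 Viability counter screen using VM7Luc4E2 (full-length ER-alpha, four ERE-luciferase). The cells were treated with compounds alongside ICI-182,780 10.0nM for 22hr, and live-cell protease fluorescence was quantified with CellTiter-Fluor.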

[17] = biological target: Estrogen receptor beta (Homo sapiens) (UniProt Q92731); assay: qHTS assay to identify small molecule agonists of the estrogen receptor beta (ER-beta) signaling pathway (AID 1259377; active = well fitted activation curve with a large enough effect in the signal ratio in the repeat runs, not every such curve was filed as active; the % refers to the signal ratio)
Sequence of Estrogen receptor beta (Homo sapiens) (Q92731 whole entry, looked up): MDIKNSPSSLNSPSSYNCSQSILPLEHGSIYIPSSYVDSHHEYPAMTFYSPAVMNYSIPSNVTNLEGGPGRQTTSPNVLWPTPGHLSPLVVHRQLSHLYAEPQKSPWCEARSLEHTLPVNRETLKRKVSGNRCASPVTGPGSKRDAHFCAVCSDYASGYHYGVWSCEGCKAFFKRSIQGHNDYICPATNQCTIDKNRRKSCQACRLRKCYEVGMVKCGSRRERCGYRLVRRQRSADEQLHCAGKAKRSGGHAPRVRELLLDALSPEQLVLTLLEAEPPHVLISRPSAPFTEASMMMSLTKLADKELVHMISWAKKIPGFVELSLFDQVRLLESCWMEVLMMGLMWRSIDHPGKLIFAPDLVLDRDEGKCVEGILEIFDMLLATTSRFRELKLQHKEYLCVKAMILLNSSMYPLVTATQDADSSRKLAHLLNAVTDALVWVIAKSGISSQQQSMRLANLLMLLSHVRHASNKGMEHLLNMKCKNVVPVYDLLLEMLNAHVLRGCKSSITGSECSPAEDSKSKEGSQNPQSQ
Method in brief: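 Read-out: beta-lactamase FRET fluorescence. Cell line: ER-beta-UAS-bla HEK293T in 2% charcoal-stripped FBS. Exposure: 16 hr at 37C. Substrate step: 2 h at room temperature.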

[18] = biological target: Estrogen receptor beta (Homo sapiens) (UniProt Q92731); assay: qHTS assay to identify small molecule antagonists of the estrogen receptor beta (ER-beta) signaling pathway (AID 1259378; active = well fitted inhibition curve with a large enough effect in the signal ratio in the repeat runs, not every such curve was filed as active; the % refers to the signal ratio)
Method in brief: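 ER-beta-UAS-bla HEK293T (GripTite) cells in 2% charcoal-stripped FBS medium were preincubated 6 hr at 37C, dosed with compound, then stimulated with 1 nM E2 (final) for 16 hr; beta-lactamase reporter read by B/G FRET fluorescence after 2 hr substrate loading.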

[19] = biological target: Androgen receptor (Homo sapiens) (UniProt P10275); assay: qHTS assay to identify small molecule antagonists of the androgen receptor (AR) signaling pathway using the MDA cell line in the presence of 0.5 nM R1881 (AID 1259243); also: nearly all actives have a fitted effect of over 50% in size
Sequence of Androgen receptor (Homo sapiens) (P10275 whole entry, looked up): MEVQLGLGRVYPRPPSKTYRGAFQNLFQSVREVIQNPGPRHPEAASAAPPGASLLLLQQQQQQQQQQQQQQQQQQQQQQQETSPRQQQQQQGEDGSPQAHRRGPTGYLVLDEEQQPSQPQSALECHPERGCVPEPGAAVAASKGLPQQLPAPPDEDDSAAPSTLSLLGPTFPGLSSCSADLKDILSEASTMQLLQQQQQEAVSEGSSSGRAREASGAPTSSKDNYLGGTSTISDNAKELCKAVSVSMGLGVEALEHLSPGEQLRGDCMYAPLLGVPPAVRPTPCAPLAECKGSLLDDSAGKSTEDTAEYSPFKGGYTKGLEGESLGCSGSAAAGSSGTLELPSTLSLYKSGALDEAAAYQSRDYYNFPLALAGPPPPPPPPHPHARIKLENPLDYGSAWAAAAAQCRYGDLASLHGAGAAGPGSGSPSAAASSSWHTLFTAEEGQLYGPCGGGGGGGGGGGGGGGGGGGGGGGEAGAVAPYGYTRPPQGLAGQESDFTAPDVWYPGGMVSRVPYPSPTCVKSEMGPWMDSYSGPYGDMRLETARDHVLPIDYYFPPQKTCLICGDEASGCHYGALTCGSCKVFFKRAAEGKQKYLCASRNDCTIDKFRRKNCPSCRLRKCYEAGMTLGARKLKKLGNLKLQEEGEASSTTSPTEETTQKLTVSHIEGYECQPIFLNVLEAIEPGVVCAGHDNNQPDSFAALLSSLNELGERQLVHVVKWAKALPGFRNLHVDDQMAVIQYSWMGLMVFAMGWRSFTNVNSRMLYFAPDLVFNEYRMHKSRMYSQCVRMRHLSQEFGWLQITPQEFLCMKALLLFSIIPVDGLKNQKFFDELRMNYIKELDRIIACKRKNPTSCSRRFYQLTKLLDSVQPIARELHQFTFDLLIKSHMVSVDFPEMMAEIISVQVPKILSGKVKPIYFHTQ
Method in brief: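 Reporter cells cultured without CO2 receive test chemicals, then 0.5 nM R1881 final; after 16 hr at 37C, ONE-Glo is added and light output recorded.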

[20] = biological target: Androgen receptor (Homo sapiens) (UniProt P10275); assay: qHTS assay to identify small molecule agonists of the androgen receptor (AR) signaling pathway in the presence of an antagonist (AID 1259381; calls by dose curve; also: nearly all actives have a fitted effect of over 15% in size)
Method in brief: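 Test compounds at 15 concentrations were incubated for 16hr with MDA-kb2 reporter cells in presence of 3.0uM nilutamide (final). Signal: ONE-Glo luciferase luminescence.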

Measured: Potency

C[N+]1(C)CCC(OC(=O)C(O)(c2ccccc2)C2CCCC2)C1 (centres undefined)
inactive: [1] | [2] | [3] | [4] | [5] | [6] | [7] | [8] | [9] | [10] | [11] | [12] | [13] | [14] | [15] | [16]

C#CCN(C)CCCOc1ccc(Cl)cc1Cl
inactive: [1] | [2] | [3] | [4] | [5] | [6] | [7] | [8] | [9] | [17] | [18] | [10] | [12] | [13] | [16]

COc1ccc2cccc(CCNC(C)=O)c2c1
inactive: [1] | [19] | [4] | [5] | [6] | [7] | [9] | [18] | [10] | [20] | [12] | [13] | [16]

COc1cc(C(=O)OCCCN2CCCN(CCCOC(=O)c3cc(OC)c(OC)c(OC)c3)CC2)cc(OC)c1OC
inactive: [1] | [3] | [4] | [5] | [8] | [17] | [18] | [20] | [12] | [13] | [14] | [15]
active: [2] 13.3 µM | [6] 6.68 µM | [7] 10.6 µM | [9] 6.68 µM | [11] 23.7 µM | [16] 13.3 µM

CCOCC(O)COc1ccc(NC(=O)CC[S+](C)C)cc1 (centres undefined)
inactive: [1] | [2] | [3] | [4] | [5] | [6] | [7] | [8] | [9] | [17] | [18] | [10] | [11] | [12] | [13] | [14] | [15] | [16]

OC[C@H]1O[C@@H](OCCc2ccc(O)cc2)[C@H](O)[C@@H](O)[C@@H]1O
inactive: [1] | [2] | [3] | [4] | [5] | [6] | [7] | [8] | [9] | [17] | [18] | [10] | [11] | [12] | [13] | [16]

CCOC(=O)c1cccnc1
inactive: [1] | [2] | [3] | [4] | [5] | [6] | [7] | [8] | [9] | [17] | [18] | [10] | [11] | [12] | [13] | [14] | [15] | [16]
